PubChem BioAssay (NCI)
The panel holds about 79,000 compounds, 15% with a hit somewhere; the sample as a whole holds those more often. A number with no mark means an inactive call. Calls of active or inactive are those of the source. Rule as the data show it: active = growth inhibition above about 70%; inactive = the rest.

Columns and labels:
[1] = NCI Yeast Anticancer Drug Screen. Data for the rad50 strain (AID 155);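 also: 0% = growth of vehicle-only cultures of the same strain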; conditions: S. cerevisiae rad50 strain growth inhibition, active compounds read high
Summary of the method: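 Inhibition values express reduced yeast growth in compound-treated cultures relative to vehicle-treated controls.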

[2] = NCI Yeast Anticancer Drug Screen. Data for the mec2-1 strain (AID 157); conditions: S. cerevisiae mec2-1 strain, active compounds read high
Summary of the method: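 Compounds were applied to mec2-1 yeast cells. Their growth was then compared with that of vehicle-treated cultures to give growth inhibition.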

[3] = NCI Yeast Anticancer Drug Screen. Data for the sgs1 mgt1 strain (AID 161);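 also: 0% = growth of cultures given vehicle only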; conditions: S. cerevisiae sgs1 mgt1 strain, active compounds read high
Summary of the method: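 Compounds are added to genetically altered yeast, and growth is compared with cultures given vehicle alone to give percent inhibition.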

[4] = NCI Yeast Anticancer Drug Screen. Data for the cln2 rad14 strain (AID 165);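 also: 0% = growth equal to vehicle treated cultures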; conditions: S. cerevisiae cln2 rad14 strain, active compounds read high
Summary of the method: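 Strain: cln2 rad14 yeast, altered in cell cycle control and DNA damage repair. Read-out: growth inhibition vs vehicle.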

[5] = NCI Yeast Anticancer Drug Screen. Data for the bub3 strain (AID 167); conditions: S. cerevisiae bub3 mutant strain, active compounds read high
Summary of the method: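 Steps: expose the mutant yeast strain to compound; grow alongside vehicle-treated cultures; measure growth; express inhibition against the vehicle cultures.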

[6] = NCI Yeast Anticancer Drug Screen. Data for the mlh1 rad18 strain (AID 175); conditions: S. cerevisiae mlh1 rad18 strain growth inhibition, active compounds read high
Summary of the method: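 A repair-deficient yeast strain is exposed to test compound, and growth is scored relative to vehicle-treated controls.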

[7] = at 5.0 µM (retest, dose inferred, filed as 0.5)
[8] = at 50.0 µM (retest, dose inferred, filed as 5.0)

Row | Compound | growth inhibition [1, 7] | growth inhibition [1, 8] | growth inhibition ([1]; at 50.0 µM) | growth inhibition [2, 7] | growth inhibition [2, 8] | growth inhibition ([2]; at 50.0 µM) | growth inhibition [3, 7] | growth inhibition [3, 8] | growth inhibition ([3]; at 50.0 µM) | growth inhibition [4, 7] | growth inhibition [4, 8] | growth inhibition ([4]; at 50.0 µM) | growth inhibition [5, 7] | growth inhibition [5, 8] | growth inhibition ([5]; at 50.0 µM) | growth inhibition [6, 7] | growth inhibition [6, 8] | growth inhibition ([6]; at 50.0 µM)
1 | CC1(C)CC(=O)C(CC2C(=O)c3ccccc3C2=O)C(=O)C1C(=O)C(=O)Nc1cccc2ccc(O)cc12 (stereo not given) | 28% | 48% | 7.85% | 25% | 23% | -13.3% | 10% | 39% | -8.6% | 22% | 39% | -7.7% | 30% | 36% | -31.9% | 32% | 52% | -30.2%
2 | CCOc1ccc(N=Nc2ccccc2)cc1 | -11% | -58% | 1.8% | -25% | -35% | 37.1% | -8% | -39% | -19.8% | 0% | -27% | 38% | -13% | -39% | -12.6% | -9% | -49% | -11.9%
3 | CCCCCCCCCN1CCNC1=S | -5% | 63% | 38.9% | -7% | 30% | -10.4% | 6% | 60% | 71% (active) | -18% | 40% | 0.9% | 34% | 80% (active) | 54.3% | 0% | 61% | 49.5%
4 | O=C1NN=C(c2ccc(Cl)cc2)CC1C1C(=O)N(c2ccccc2)N=C1c1ccccc1 (stereo not given) | 96% (active) | 96% (active) | 98.5% (active) | 96% (active) | 98% (active) | 98.9% (active) | 95% (active) | 98% (active) | 99.3% (active) | 88% (active) | 97% (active) | 96.3% (active) | 97% (active) | 95% (active) | 97.8% (active) | 97% (active) | 96% (active) | 98.3% (active)
5 | Cc1c2ccncc2c(C)c2c1sc1ccccc12 | 83% (active) | 94% (active) | 89.5% (active) | 38% | 96% (active) | 90% (active) | 43% | 94% (active) | 88.8% (active) | 32% | 95% (active) | 88.8% (active) | 55% | 95% (active) | 84.5% (active) | 77% (active) | 91% (active) | 83.3% (active)
